Results published in PubChem BioAssay AID504607 (Sanford-Burnham Center for Chemical Genomics, 2011).
Out of some 6,200 compounds screened, about 4,800 (77%) were called active. The set was probably picked from earlier hits. The list is a sample of the results. Unmarked numbers belong to inactive results.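 Rule for the calls: active = mean inhibition at 8 µM reaching about 37%, which flags the compound as non-specific (limit read from the data); inactive = the rest.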

assay: luminescence decrease from intact luciferase reporter – cell-based, single concentration, SaOS-2, counter-screen for Mdm2/MdmX interaction inhibitor project, confirmation (AID 504607); conditions: SaOS-2 full-length luciferase counterscreen, at 8 µM, hits give high values;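 note: p53-null SaOS-2 cells with luciferase driven by a doxycycline-inducible promoter; compound on cells about two nights before reading with doxycycline added after day one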

Row | Structure (SMILES) | inhibition
1 | O=C(Nc1nc2ccc([N+](=O)[O-])cc2s1)c1ccc(S(=O)(=O)N2CCCc3ccccc32)cc1 | 20%
2 | COc1ccc(-c2ccc(Nc3ccc(S(=O)(=O)N4CCCC4)cc3)nn2)cc1OC | 77.8% (active)
3 | Cc1ccc(OCCOCCOc2ccc(Br)cc2/C=N\NC(=O)c2ccncc2)cc1 | 45.5% (active)
4 | O=C(Nc1ccc2c(c1)OCCO2)C1CCCC1 | 88.1% (active)
5 | COc1cccc(NC(=O)[C@H](Cc2c[nH]c3ccccc23)NC(=O)[C@@H]2Cc3ccccc3CN2)c1 | 53.2% (active)
6 | O=C(Nc1ccc2ccccc2c1)Nc1ccc2snnc2c1 | 44.4% (active)
7 | C[C@@H]1C[C@@H]2O[C@H]2/C=C\C=C\C(=O)Cc2c(Cl)c(O)cc(O)c2C(=O)O1 | 33.8%
8 | Cc1cccc(Nc2ccccc2C(=O)NCc2ccco2)c1C | 39.6% (active)
9 | CCCCNC(=O)C(C)N(CCN(C)C)C(=O)CCCCCN1C(=O)NC(c2ccc(Cl)cc2)C(C(=O)OCc2ccccc2)=C1C (stereo not given) | 27.8%
10 | OCCCNc1nccc(-c2cc(Nc3cccc(Cl)c3)ncn2)n1 | 53.2% (active)
11 | CCCCCCCCn1c2c(c(=N)c3c1CCC3)CCCC2 | 22%
12 | Cc1cccc2sc(N(CCCN(C)C)C(=O)CCS(=O)(=O)c3ccccc3)nc12 | 14.4%
13 | COc1cccc(/C=N/NC(=O)c2[nH]nc3c2CCc2ccccc2-3)c1O | 27%
14 | Cc1nnnn1/C(=C\c1ccccc1)C(=O)OCC(=O)N1CC2(C)CC1CC(C)(C)C2 (stereo not given) | 53.4% (active)
15 | Cc1ccc(C(=O)Nc2sc(Cc3ccc4c(c3)OCO4)c(C)c2C(N)=O)cc1 | 89.9% (active)
16 | COc1cccc2cc(C(N)=O)/c(=N\NC(=O)c3ccccc3)oc12 | 137% (active)
17 | COc1ccc(N=Cc2c(O)[nH]c3ccccc23)cc1OC | 65.3% (active)
18 | CCOC(=O)/C=C/C(=O)OCC(=O)NC(c1ccccc1)c1ccccc1 | 56.8% (active)
19 | COc1ccc(C(C(=O)NC2CCCCC2)N(C(=O)CCl)c2ccccc2Cl)cc1 (stereo not given) | 78.5% (active)
20 | Cc1nc(N=C(N)N)nc2c(C)cccc12 | 63.3% (active)
21 | CCOC(=O)c1c(-c2ccc(C)cc2C)csc1NC(=O)CSc1nnnn1C | 73.6% (active)
22 | Cn1nc(-c2ccccc2)c(CSc2cccc(Cl)c2)c1Cl | 51.5% (active)
23 | O=C1N/C(=C/c2cccn2-c2ccccc2)C(=O)N1c1cccc(Cl)c1 | 126% (active)

Row | Structure (SMILES) | inhibition
24 | Brc1ccc2ncnc(NCc3cccnc3)c2c1 | 26.8%
25 | CC(NC(=O)c1ccc(N2CCNCC2)c([N+](=O)[O-])c1)C12CC3CC(CC(C3)C1)C2 (stereo not given) | 56.5% (active)
26 | COC(=O)c1c(NC(=O)COc2ccc(Cl)cc2Cl)sc2c1CC(C)(C)NC2(C)C | 3.07%
27 | Cc1c(Cl)c([N+](=O)[O-])nn1Cc1ccc(C(=O)N/N=C\c2cc(Cl)ccc2O)o1 | 32.4%
28 | Cc1cccn2c(=O)c3cc(C(=O)NCCN4CCOCC4)c(=N)n(Cc4cccnc4)c3nc12 | 57.1% (active)
29 | CC[n+]1cc(C)ccc1/C=C/c1ccc(N(C)C)cc1 | 37.8% (active)
30 | O=C(CCCN1C(=O)/C(=C/c2ccccc2)SC1=S)Nc1ccc(O)cc1 | 51.8% (active)
31 | COc1ccc(C2CC(c3ccccc3)=NN2C(=O)c2ccc(Cl)c([N+](=O)[O-])c2)cc1 (stereo not given) | 62.6% (active)
32 | COc1ccc(Nc2ncnc3ccc(Br)cc23)c(OC)c1 | 24.3%
33 | COc1ccc(CNc2nc(NCc3ccc(OC)cc3)c3ncn(C4CCCC4)c3n2)cc1 | 73% (active)
34 | COc1ccc(CS(=O)/C(Cl)=C(/Cl)C(=O)Nc2ccc(OC)nc2)cc1 (stereo not given) | -0.43%
35 | N=c1n(CCc2ccccc2)c2ccccc2n1Cc1ccccc1F | 69.7% (active)
36 | COc1cccc(CNCCc2c[nH]c3ccccc23)c1OCc1ccccc1F | 42% (active)
37 | Cc1c(/C=N\NC(=O)c2cc3ccccc3o2)c2ccccc2n1C | 61.8% (active)
38 | COc1ccc(-c2nn(C)c(=O)c3ccccc23)cc1NC(=O)COc1ccccc1 | 53.5% (active)
39 | O=C(COc1ccccc1F)Nc1nc(-c2ccccn2)cs1 | 47.2% (active)
40 | CC[C@H]1CN2CCc3cc(OC)c(OC)cc3[C@@H]2C[C@@H]1C[C@H]1NCCc2cc(OC)c(OC)cc21 | 51.2% (active)
41 | Cc1ccnc(NC(=O)C2CCN(S(=O)(=O)c3c(C)c(C)cc(C)c3C)CC2)c1 | 46% (active)
42 | CN(C)CCCn1c(=O)n(Cc2ccccc2)c(=O)c2c3c(sc21)CCCCC3 | 70% (active)
43 | O=C(CCCN1C(=O)/C(=C\c2ccco2)SC1=S)Nc1cccc2ccccc12 | 28.5%
44 | COc1ccc(-c2cc(C(=O)N(C)CC(=O)Nc3ccccc3Cl)c3ccccc3n2)cc1OC | 79% (active)
45 | CSc1nc(N(C)NC(=O)c2cccc(C)c2)c2ccccc2n1 | 135% (active)
